# The list is not random: actives were taken first. Their share in the collection is about 2.1%.
# aSyn yeast inh – qHTS of alpha-syn Inhibitors; Yeast expressing alpha-synuclein, growth rescue, BacTiter-Glo, 24 h; Potency, µM (series often up to 46.1 µM), for the others: at the highest dose growth rescue (activation), usual class: activators; 370,000 compounds, 0.14% hits; AID 652106, 2013; further: % of control where 0% means no effect; nearly all actives have a fitted effect of over 65% in size
#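 Screening used galactose-induced yeast with toxic alpha-synuclein levels, exposed to compound for 24 hr at 30 deg C. Cell growth, read with BacTiter-Glo luminescence, gave the measured signal.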
# Abeta rescue – qHTS for compounds that reverse cellular toxicity of Amyloid beta (A-beta) peptide in yeast: Primary Screen; yeast expressing A-beta42, growth rescue, OD600, 48 h; response scale: 0% DMSO, 100% iron-clioquinol control; Potency, µM (titrated, usually from 46.1 µM), usual class: activators; 410,000 compounds, 0.063% hits; AID 1347071, 2019; further: nearly all actives have a fitted effect of over 55% in size
#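 Growth rescue measured by 600 nm absorbance after 48 h yeast culture at 30 C with compound. Values normalized between DMSO and an equimolar ferric chloride plus clioquinol control.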
# FUS yeast rescue – qHTS for Suppressors of FUS Proteinopathy: Primary screen using FUS-linked yeast assay. Potency, µM (doses to about 76.6 µM), hits mostly activators. S. cerevisiae FUS-expressing, growth rescue, OD600, 24 h. 390,000 compounds, 0.24% hits;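 further: plate controls were DMSO vehicle for no effect and reference control for full effect; nearly all actives have a fitted effect of over 55% in size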
#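 Yeast FUS proteinopathy model; galactose-induced FUS (2%), starting OD 0.005. Cpds in dilution series, 24hr, 30C, 99% humidity. Abs 600 nm growth. Pos ctrl CP55940 (top 92uM final); neg ctrl DMSO.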
# TDP43 rescue – qHTS of TDP-43 Inhibitors. TDP-43 expressing yeast growth rescue, BacTiter-Glo, 24 h. Potency, µM (doses to about 46.1 µM), without a hit: at the highest dose growth rescue (activation), usual class: activators. 410,000 compounds, 1.8% hits; further: % of control where 0% means no effect; nearly all actives have a fitted effect of over 50% in size
#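 Cell-based yeast growth screen: TDP-43 expression induced in galactose, inoculum OD600=0.02 after raffinose pregrowth to mid-log. Read-out BacTiter-Glo luminescence at 24 hr, 30 deg C; inhibition of toxicity seen as signal increase.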
# * hit, by the source's call; i = inactive; ? = inconclusive; / = no result shown; ! = a repeat was not active; [ ] = dose if it differs, or a comment. The call rests on the fitted dose curve; in most records, active means well fitted curve in the direction sought with a large enough effect; inconclusive means small, poorly fitted or top-dose-only effect, or another doubt; inactive means no such curve, though single readings can be large; an effect the other way counts as inactive or inconclusive. Potency means the concentration at half of the fitted maximal effect.
SMILES,aSyn yeast inh,Abeta rescue,FUS yeast rescue,TDP43 rescue
O=C(CSC1=NNC(c2ccccn2)S1)Nc1cccc(Cl)c1 (stereo unspecified),8.9µM*,16µM*,i,?
O=C(Nc1ccc(S(=O)(=O)N2CCCC2)cc1)c1ccc(F)cc1,-2%,i,i,-6%
CCC(C)NC(=O)c1ccc2c(c1)N(Cc1cccc(Cl)c1)C(=O)c1ccccc1S2=O (stereo unspecified),/,i,?,2%
Cc1nnc(N2C(=O)c3cccc4c([N+](=O)[O-])ccc(c34)C2=O)s1,-2%,i,i,13µM*
O=C(c1sc2cc(F)ccc2c1Cl)N1CCN(c2ccccc2)CC1,0%,i,i,18µM*
O=S(=O)(Nc1ccc(N2CCOCC2)cc1)c1cc(Cl)ccc1Cl,15%,i,i,14µM*
CCCN(CCC)C(=O)COc1cc(=O)n(CC)c2ccccc12,1%,i,i,8%
Cc1ccc(-n2ncc3c(NCc4ccco4)ncnc32)cc1C,0%,i,i,9%
O=C(Cc1ccc(Br)cc1)c1ccc(O)cc1O,-11%,i,i,?
CCOc1ccccc1NC(=S)N1CCCCCC1,-1%,i,i,23%
COc1ccc(C(=O)NCc2nnc(SCC(=O)N3CCC(C)CC3)o2)cc1,9%,i,/,-7%
COc1ccccc1C(=O)NC1CCCCCCC1,3%,i,i,18µM*
COC(=O)[C@]12C[C@H](CC(=O)NCC3CCCCC3)C(=O)N(CCc3ccc(OC)c(OC)c3)C1=C[C@H](COCc1ccccc1)O[C@@H]2C,/,/,10µM*,/
COc1ccc2oc(C(=O)NCCC(C)C)c(C)c2c1,2%,i,i,18%
CCN(CC)S(=O)(=O)c1cccc(C(=O)N/N=C/c2ccc(OC)c(O)c2)c1,-2%,i,i,-3%
CCN1CCCC1CN(Cc1cc2cc(C)cc(C)c2[nH]c1=O)C(=O)Nc1ccccc1OC (stereo unspecified),-1%,i,32µM*,-6%
CCc1nc2ccc(C(=O)Nc3cccc(NS(C)(=O)=O)c3)cn2c1N(C)CCCc1ccccc1,-1%,i,i,0%
COc1ccc(CCNC(=O)c2ccc(COc3ccccc3OC)o2)cc1,-7%,i,i,-2%
CN1CCN(C(=O)C23CCC(C)(C(=O)C2Br)C3(C)C)CC1 (stereo unspecified),-11%,i,i,-8%
Cc1ccc(CCN=c2c([N+](=O)[O-])nn(-c3ccccc3)n2O)cc1,20%,i,i,11µM*
Cc1ccc(N2CCN(S(=O)(=O)c3cc(C(=O)Nc4cc(Cl)cc(Cl)c4)ccc3F)CC2C)cc1 (stereo unspecified),/,i,i,16%
Cc1ccc2nc(N3CCN(C(=O)CCC(=O)O)CC3)nc(-c3ccccc3)c2c1,0%,i,i,5%
COc1ccc(NC(=O)Cc2ccccc2)cn1,2%,i,i,25%
Cc1ccc(-c2nc3ccc(Cl)cn3c2Cc2ccccc2C(F)(F)F)cc1,7%,i,?,22µM*
CCNc1nc(N)c(C(=O)c2ccc(Cl)s2)s1,9%,i,i,13µM*
SMILES,aSyn yeast inh,Abeta rescue,FUS yeast rescue,TDP43 rescue
COC(=O)c1sccc1S(=O)(=O)N1CCN(c2cccc(C)c2)C(C)C1 (stereo unspecified),/,i,i,14µM*
COCCN1Cc2cccc(C(=O)Nc3ccc(Cl)cc3Cl)c2C1=O,/,i,i,16µM*
Cc1ccc(NC2=C(N3CCCCC3)C(=O)c3ccccc3C2=O)cc1,?,i,i,23%
O=C1CNC(=S)N1Cc1ccccc1,-2%,i,i,0%
CCCc1nc(SCC(=O)c2ccccc2)c2c(=O)n(C)c(=O)n(C)c2n1,?,i,i,14µM*
Cc1ccc(C2CN(C)C3(C(=O)Nc4ccccc43)C23COc2ccccc2C3=O)cc1 (stereo unspecified),3%,i,/,3.5µM*
CCN1C(=O)[C@@H]2[C@@H](c3ccc(-c4ccc(F)cc4)c(OC)c3)N3CCCC[C@@]3(C(=O)OC)[C@@H]2C1=O,-14%,i,?,?
Cc1c(Cl)cccc1Nc1nc(N)nc(CSc2nc3ccccc3s2)n1,-13%,i,?,16µM*
Cc1ccc(C)c(N2CCN(C(=O)c3ccc4[nH]c(C)c(C)c4c3)CC2)c1,/,i,i,-14%
Cc1ccccc1C(=O)NC(=S)Nc1ccccc1N1CCCC1,0%,?,i,?
CC(/C=N/NC(=O)c1cc(C(C)C)[nH]n1)=C\c1ccccc1,4µM*,i,i,17%
COC1CCC2(C)C(=CCC3C4CC(O)CC4(C)CCC32)C1 (stereo unspecified),16%,i,/,14µM*
O=[N+]([O-])c1cc([N+](=O)[O-])c2c(=Nc3ccccc3)n(-c3ccccc3)n(O)c2c1,-7%,i,i,13µM*
Cc1cc(N)n2ncc(-c3ccc(Cl)cc3)c2n1,-12%,i,i,8.9µM*
O=C(O)c1ccccc1N=Nc1ccc(O)cc1,-8%,i,i,22%
Clc1ccccc1-c1nn2c(-c3ccccn3)nnc2s1,-12%,i,i,13µM*
OC(COc1ccc(Cl)cc1)CN1CCN(c2ccccc2)CC1 (stereo unspecified),0%,i,i,-4%
Cc1occc1C(=O)N/N=C/C1=C(N2CCOCC2)C(=C\c2ccc(Cl)cc2)/CC1,13%,i,i,-13%
O=C(CSc1nc2ccccc2nc1Cc1ccc(Cl)cc1)N1CCN(c2ccccc2)CC1,/,i,i,5%
N#CC1=C(N)Oc2n[nH]c(-c3ccccc3)c2C12C(=O)Nc1ccccc12 (stereo unspecified),1%,?,i,5%
COc1ccc(N2CCN(C(CNC(=O)c3ccco3)c3cccnc3)CC2)cc1 (stereo unspecified),-11%,i,i,2%
CCn1c2ccccc2c2cc(Nc3cc(C)nc4ncnn34)ccc21,9%,i,i,16µM*
O=C1CCC(=O)N1c1ccc(NCc2ccccc2Cl)c([N+](=O)[O-])c1,7%,i,i,22µM*
Clc1cccc2sc(N3CCN(c4ccccc4)CC3)nc12,0%,i,i,3.5µM*
CNC(=O)/C(C#N)=C/c1c(N2CCN(c3ccccc3)CC2)nc2c(C)cccn2c1=O,3%,i,i,-2%
CC(C)CCNC(=O)c1ccccc1NC(=O)C1=CSCCO1,3%,i,i,1%
COCCNc1nc2cc(-c3ccccc3)sc2c(=O)n1C,11%,i,i,20µM*
COc1cccc(NC(=O)CC2C(=O)OCCN2Cc2ccccc2)c1 (stereo unspecified),/,i,i,?
